Source: PubChem (National Center for Advancing Translational Sciences (NCATS))
Vaccinia mCherry – qHTS for Stage-Specific Inhibitors of Vaccinia Orthopoxvirus: mCherry Reporter Primary qHTS; Vaccinia virus mCherry reporter infection, fluorescence; Potency, µM (doses to about 36.5 µM), actives largely listed as inhibitors; actives 0.63% (n = 310,000); calls by dose curve; tested in A549 cells; note: nearly all actives have a fitted effect of over 35% in size
HCMV inh – qHTS Assay for inhibitors of the human cytomegalovirus (HCMV). actives 4.5% (n = 410,000). activity change, negative = inhibition, % at 57.5 µM. HFF cells, HCMV-luciferase reporter, 72 h; stronger effect = lower value; in the data active = activity change below about -60%; inconclusive = no clear call, values can overlap the other calls; inactive = above about -39%
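Cell-based, HFFs, 1000 cells/well, 16 h 37C; cpds in DMSO + HCMV-luc, MOI 1 PFU/cell; 72 h 37C; OneGlo luminescence after 5 min RT; norm. to buffer vs Salinomycin 10uM.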
HCV inh – qHTS Assay for Inhibitors of Hepatitis C Virus (HCV) | Huh7.5.1 HCVcc-Cre infection, luciferase reporter, 44 h | Potency, µM (highest dose often 41.8 µM), most hits filed as inhibitors | actives 3.4% (n = 340,000) | AID 651820, 2012; active = well fitted inhibition curve with a large enough effect; inconclusive = small, poorly fitted or top-dose-only effect, or another doubt; inactive = no such curve, though single readings can be large or run the other way
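Reporter virus HCVcc-Cre (~0.5 moi) infects cells exposed to compound; seeding density 1,000 cells/well with 4 h settling beforehand. Luminescence, 15 sec read, taken 44 h post-infection following a 15 min RT substrate incubation.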
Lassa entry inh – qHTS for Inhibitors of binding or entry into cells for Lassa Virus; Potency, µM (doses to about 37.9 µM), hits mostly inhibitors; AID 540256, 2011; Lassa virus pseudotype entry inhibition, cell reporter; actives 1.2% (n = 300,000); calls by dose curve; tested in HEK293 cells; note: nearly all actives have a fitted effect of over 50% in size
VACV Venus inh – qHTS for Stage-Specific Inhibitors of Vaccinia Orthopoxvirus: Venus Reporter Primary qHTS; Vaccinia virus Venus reporter expression, fluorescence; Potency, µM (doses to about 36.5 µM), most hits filed as inhibitors; actives 0.46% (n = 330,000); calls by dose curve; tested in A549 cells; note: nearly all actives have a fitted effect of over 30% in size
MARV entry inh – qHTS for inhibitors of binding or entry into cells for Marburg Virus; Marburg virus pseudotyped entry inhibition, cell reporter; Potency, µM (titrated, usually from 37.8 µM), hits mostly inhibitors; AID 540276, 2011; actives 1.8% (n = 300,000); calls by dose curve; tested in HEK293 cells
Large screens that a line does not name were inactive. Only some compounds are listed: those with a hit (about 7.8% of all), similar ones and a draw of the others.

Cc1ccccc1C(=O)N1CCN(c2ccc(NC(=O)CSc3ccc(Cl)cc3)cc2)CC1	HCMV inh -70.6, HCV inh 11.2µM, Lassa entry inh inconclusive, VACV Venus inh inconclusive, MARV entry inh 11.2µM
NC(=O)c1c(NC(=O)C2CCCO2)sc2c1CCCCC2 (centres undefined)	HCMV inh inconclusive, MARV entry inh inconclusive
CCCNC(=O)c1cn(CC)c2cc(N3CCN(C)CC3)c(F)cc2c1=O	MARV entry inh inconclusive (no result: Vaccinia mCherry)
Cc1cc(SCC#N)n2nc(C)c(-c3ccccc3)c2n1	Vaccinia mCherry inconclusive, HCMV inh -72.8, HCV inh inconclusive
COc1c(C)cc(NS(=O)(=O)c2ccc3c(c2)OCCO3)cc1C	none (no result: HCV inh)
O=C(c1ccco1)N1CCN(c2nc(C(F)(F)F)nc3c2nnn3Cc2ccccc2)CC1	HCMV inh -75.6, HCV inh 3.98µM, Lassa entry inh inconclusive, MARV entry inh inconclusive (no result: Vaccinia mCherry, VACV Venus inh)
COC(=O)c1ccc(NC(=O)CN2C(=O)CC(c3ccccc3)Sc3ccccc32)cc1 (centres undefined)	none (no result: HCV inh, Lassa entry inh)
Cc1oc(-c2ccc(Cl)cc2)nc1CN1CCCC(C(=O)N2CCN(C(=O)c3ccco3)CC2)C1 (centres undefined)	Vaccinia mCherry inconclusive, HCV inh 2µM, VACV Venus inh inconclusive (no result: Lassa entry inh)
Cc1cc(=O)[nH]c2c1cnn2Cc1ccccc1	none (no result: Vaccinia mCherry)
CCOC(=O)Cn1cnc2c(nnn2-c2ccc(C)cc2)c1=O	HCMV inh -74 (no result: Vaccinia mCherry, VACV Venus inh)
N#C/C(=N/Nc1ccc([N+](=O)[O-])cc1)C(=N)N1CCCCC1	Lassa entry inh inconclusive
O=C(ONC(=O)C1C2C=CC(C2)C1C(=O)NOC(=O)c1ccccc1)c1ccccc1 (centres undefined)	Vaccinia mCherry inconclusive, HCV inh inconclusive, Lassa entry inh 7.94µM, MARV entry inh 3.98µM
O=c1[nH]c(=O)n([C@H]2C[C@@H](O)[C@@H](CO)O2)cc1F	Vaccinia mCherry 3.5µM, VACV Venus inh 14µM (no result: HCMV inh, HCV inh, Lassa entry inh, MARV entry inh)
CCc1ccc(-n2nnc(-c3nc(-c4cccs4)no3)c2N)cc1	Lassa entry inh inconclusive (no result: HCV inh, MARV entry inh)
CCN1CCN(C(=O)Cn2ncc3c4ccccc4n(Cc4c(C)cc(C)cc4C)c3c2=O)CC1	HCMV inh -60, MARV entry inh inconclusive (no result: HCV inh)
O=C(Nc1cc(-c2nc3cc(Cl)ccc3o2)ccc1Cl)c1cccc2ccccc12	none (no result: HCV inh)
CCOc1ccc(NC(=O)c2ccc3nc(C(C)C)oc3c2)cc1	VACV Venus inh inconclusive (no result: HCV inh, MARV entry inh)
O=C1C(=O)N(Cc2cccc([N+](=O)[O-])c2)c2ccccc21	Lassa entry inh inconclusive, MARV entry inh 11.2µM
c1ccc2c(c1)OCC(CNc1ncnc3sccc13)O2 (centres undefined)	Vaccinia mCherry inconclusive, HCMV inh -63, HCV inh 1µM, MARV entry inh inconclusive
C=CCn1c(SCC(=O)NC(N)=O)nnc1-c1cc2c(s1)CCC(CC)C2 (centres undefined)	none
CCc1ccc2c(c1)C1(C(=O)N2)N2CCCC2C(C(=O)c2ccc3ccccc3c2)C12C(=O)Nc1ccccc12 (centres undefined)	Vaccinia mCherry 28µM, HCMV inh inconclusive, HCV inh inconclusive, Lassa entry inh inconclusive, VACV Venus inh 13µM, MARV entry inh inconclusive
COc1cccc(-n2c(=O)c3c(C)c(C(=O)N(C)C)sc3n(Cc3ccc(F)cc3Cl)c2=O)c1	none (no result: HCV inh, MARV entry inh)
Cc1nn2c(N3CCCC3)cc(C(C)C)nc2c1-c1ccccc1	HCV inh 14.1µM (no result: Vaccinia mCherry, VACV Venus inh)
O=C(c1cnc(Cl)c(Cl)c1)N1CCN(S(=O)(=O)c2ccc3ccccc3c2)CC1	HCV inh 11µM, MARV entry inh inconclusive
O=C(/C=C/c1ccccc1)Nc1nc(-c2ccncc2)cs1	HCMV inh -63, HCV inh 7.9µM, Lassa entry inh inconclusive, MARV entry inh inconclusive
Cc1ccccc1C(=O)N1CCN(c2ccc(NC(=O)c3ccc4c(c3)OCCO4)cc2)CC1	Vaccinia mCherry inconclusive, HCMV inh -89.2, HCV inh 8.91µM, Lassa entry inh inconclusive, MARV entry inh 5.01µM
N#Cc1ccc(-c2csc(NC(=O)/C=C/c3cccs3)n2)cc1	HCMV inh inconclusive, MARV entry inh inconclusive
S=C(Nc1cc(Cl)cc(Cl)c1)NC1CCN(Cc2ccccc2)CC1	HCMV inh -100, HCV inh 10µM (no result: Vaccinia mCherry, Lassa entry inh, VACV Venus inh, MARV entry inh)
Cc1c(C(=O)Nc2nccs2)sc2nc(-c3cccs3)cc(C(F)(F)F)c12	HCMV inh inconclusive, HCV inh 11.2µM, MARV entry inh inconclusive (no result: Vaccinia mCherry, VACV Venus inh)
COc1ccccc1C(=O)N1c2ccccc2C(C)(c2ccc(Cl)cc2)CC1(C)C (centres undefined)	HCMV inh -72, Lassa entry inh inconclusive (no result: HCV inh, MARV entry inh)
O=[N+]([O-])c1cc2no[n+]([O-])c2cc1N1CCCCC1	HCMV inh -63, HCV inh inconclusive
COc1cccc(/C=C2\SC(=S)N(CCC(=O)N3CCCCC3CCO)C2=O)c1 (centres undefined)	HCMV inh -98, HCV inh inconclusive (no result: Vaccinia mCherry, Lassa entry inh, VACV Venus inh, MARV entry inh)
CCN=C1NN=C(c2ccc(C)cc2)CS1	Lassa entry inh inconclusive, MARV entry inh inconclusive
CCNc1nc(SC(C)C(=O)Nc2ccccc2)nc(N(C)C)n1 (centres undefined)	MARV entry inh inconclusive
O=C(CSCc1cccc(Br)c1)N=Nc1c(O)[nH]c2ccccc12	HCV inh inconclusive, Lassa entry inh inconclusive (no result: Vaccinia mCherry, VACV Venus inh)
Cc1ccc(CNC(=O)CN2Cc3ccccc3C2=O)cc1	none (no result: HCV inh, MARV entry inh)
COc1ccccc1CNC(=O)C1CCN(c2nn3c(=O)cc(C)nc3s2)CC1	none (no result: HCV inh)
COc1ccc(S(=O)(=O)N(CC(=O)NCCSCc2ccccc2)c2ccc(C)cc2)cc1	none (no result: HCV inh)
CCCOc1ccc(C(=O)Nc2ccc(S(=O)(=O)NC3=NCCCCC3)cc2)cc1	Vaccinia mCherry 8.9µM, HCMV inh -62, HCV inh inconclusive, VACV Venus inh inconclusive, MARV entry inh inconclusive
Cc1ccc(C)c(/C=C/C(=O)c2ccccc(=O)c2O)c1	Vaccinia mCherry 14µM, HCMV inh -101, HCV inh inconclusive, Lassa entry inh inconclusive, VACV Venus inh inconclusive, MARV entry inh inconclusive
CCOc1ccc(S(=O)(=O)c2cn(Cc3ccc(C)cc3)c3ccc(OC)cc3c2=O)cc1	Lassa entry inh inconclusive, MARV entry inh inconclusive (no result: HCV inh)
C=CCn1c(SCC(=O)N2CCCC2)nc2c([nH]c3ccccc32)c1=O	none (no result: Vaccinia mCherry, Lassa entry inh, VACV Venus inh, MARV entry inh)
CN(C(=O)c1ccccc1)c1nc2ccccc2s1	Lassa entry inh inconclusive, MARV entry inh 8.9µM (no result: Vaccinia mCherry)
CCCCn1nc(NC(=O)c2cccs2)c2cc3ccccc3nc21	HCV inh inconclusive, Lassa entry inh inconclusive, MARV entry inh 16.4µM (no result: Vaccinia mCherry, VACV Venus inh)
CCOc1cc(/C=C\c2[nH]c(=O)[nH]c(=O)c2[N+](=O)[O-])ccc1OC(C)CC (centres undefined)	HCMV inh -96.7 (no result: Vaccinia mCherry, VACV Venus inh)
CC(NC(=O)c1cccc(Br)c1)c1ccccc1 (centres undefined)	HCMV inh -69.9, MARV entry inh inconclusive
CCNc1nc(NCC)n2c(SC(C)C(=O)c3ccc(C)cc3)nnc2n1 (centres undefined)	HCMV inh inconclusive, HCV inh inconclusive, VACV Venus inh inconclusive, MARV entry inh 11.6µM
